# Measurements taken from the supplement of paper PMC6555819.
# How the values were obtained:
# Test in all cases: PBM binding z-score (relative to random genomic background probes); higher = stronger binding; sequences stand for … in GC…GCGATTGACAGCGTAGAATGAAGG
# [1] = test system: RARb homodimer (NR concentration 270 nM)
# In short: (§1)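 Each nuclear receptor dimer, without ligand, was incubated for 1 h on custom Agilent 4×180K protein-binding microarrays. Binding was detected with antibodies against each partner (one per run), and scanned fluorescence was regression-normalized. The binding z-scores are referenced to random human genomic background probes.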
# [2] = test system: RARg:RXRa (NR concentration 270 nM, RXRa partner concentration 90 nM)
# In short: as §1
# [3] = test system: RARg homodimer (NR concentration 270 nM)
# In short: as §1
# [4] = test system: RXRa DBDmut IVT, anti-RXR (DBD mutation: RXRa K156A/R161A, NR concentration 90 nM)
# In short: as §1
# [5] = test system: RXRa homodimer (NR concentration 180 nM)
# In short: as §1
# [6] = test system: THRa:RXRa (NR concentration 90 nM, RXRa partner concentration 90 nM)
# In short: as §1
# [7] = test system: THRa homodimer (NR concentration 90 nM)
# In short: as §1
# [8] = test system: VDR homodimer (NR concentration 270 nM)
# In short: as §1
Sequence,PBM binding z-score [1],PBM binding z-score [2],PBM binding z-score [3],PBM binding z-score [4],PBM binding z-score [5],PBM binding z-score [6],PBM binding z-score [7],PBM binding z-score [8]
CCTTACGGCTCAAGGTTATAGCACGGGTGGTACG,0.426,0.285,0.278,-0.298,0.615,1.05,0.716,0.469
TCTTGTAGATCAACAGGAGGTTAAGGAAGATCGA,0.564,0.698,0.308,0.0925,0.861,0.777,-0.373,-0.358
TCTTGTAGATCAACAGGAGGTTGAGAAAGATCGA,-0.533,0.156,-0.228,0.313,0.301,-0.174,-0.919,-0.475
TCAGACAGGTGAAGGTAACCCAGGTACGCAGTCG,1.25,0.745,0.803,0.992,1.29,1.48,0.57,0.454
CGTCAAAGTTCAACTATGGTAACGTAAAGCACGC,4.39,5.88,6.65,4.74,4.82,3.57,0.175,4.04
TCTTGTATATCAAGCAGGTTAAGAAAGCCTGAGT,0.552,0.261,-0.15,0.788,0.587,0.47,-0.282,0.228
TGAATGAGGTTATACGATCAGGGAACGTTGCAAA,0.016,1.31,1.01,0.956,2.06,1.8,0.24,0.274
CCAGACAGGTGAAAGGTAACTGAGTCTGGTACGC,0.792,1.55,0.856,-0.0997,2.19,0.931,-0.381,-0.0816
GATACAGGGTCAAGGCCATAGTACGCGTATTGAT,3.69,5.34,5.15,2.44,5.52,3.54,1.52,2.22
TGAATGAGCTTATAAGATCAGGGAACGTTGCAAA,-1.21,-0.305,-0.288,-1.2,-0.211,-0.371,-1.18,-0.577
ATCTCTAGGCAACAAGTTCAGTGAAAGAGAGGAC,1.5,0.455,0.889,0.344,0.308,0.961,0.49,2.1
CCGACTGGAGCAAGGTTACCATAACGCACAGCCA,1.15,0.461,0.534,0.587,0.971,1.16,0.379,0.142
TGAATGATGTTAAAGATCAGGGAACGTGGCGTCG,-0.832,0.221,0.133,-0.892,0.495,-0.238,-0.77,-0.0105
CCTATAAGTTGACCATAAGGGCAACCGAAGCTCG,2.31,2.2,1.31,0.769,0.942,2.44,1.2,1.32
ACTAGCAGGCCAAGTTGGGGTCACTCAAACAAAG,3.81,4.97,3.25,0.825,5.2,4.16,2.89,3.34
CATACAGGGTCAGCTAGGCCAGACTAGGGACGGC,3.19,4.5,4.67,1.37,3.99,3.16,1.06,1.2
TCTTGTAGATCAACATGAGGTTAAGAAAGATCGA,0.695,1.12,0.455,0.475,1.27,2.18,0.657,0.413
CCTCGGAGGACAGAAGGCCAGAGCTGTCCGCTTT,0.275,-0.112,0.0875,-0.346,-0.765,0.0492,-0.927,-0.212
TGTCAAAGTTCAAAGGTAACGTAAGTATCCACAC,3.82,6.28,6.19,4.36,7.27,3.53,0.176,4.04

Sequence,PBM binding z-score [1],PBM binding z-score [2],PBM binding z-score [3],PBM binding z-score [4],PBM binding z-score [5],PBM binding z-score [6],PBM binding z-score [7],PBM binding z-score [8]
TAGCCTAGGTCAGATCGGGCCACTATACGCTATA,2.48,2.78,3.37,-0.221,1.48,4.72,0.493,0.0583
CCTACTGGGCCAAAGGTCATTGAATCCAATGCTC,4.89,5.95,4.83,1.05,6.52,3.56,0.752,2.23
ATATGTAGGGTACATCCGGGTCATTCAGGCTATG,2.84,2.44,1.86,2.66,2.64,3.83,2.45,5.83
TGAATGAGGTTAAAGATCAGGGGACGTGGCGTCG,1.02,2.29,1.31,1.01,3.57,2.83,0.742,0.974
TCTTGTAGATCAATAGAGGTTAAGAATGTGCGCT,1.06,0.814,0.559,0.783,1.38,2.15,-0.391,0.277
TCTTGTATATCAGCAGGTTAAGAAAGCTGGCCAA,0.756,0.511,0.266,1.05,0.75,0.759,0.0914,0.143
TAGCCGAGGTCATGGGCCAGTATACCACGCGAAC,4.19,6.64,6.26,3.46,7.64,4.25,2.71,3.91
CCTAGCAGGCCAATCTCGGTCACTCAAGGCTTGA,1.46,0.504,1.24,0.398,-0.123,1.92,-0.183,-0.29
CCGGCTGGGGCAAAGGTTACCATACTCAGTACGA,2.25,3.68,1.69,-0.158,3.6,1.77,-0.377,-0.169
GCGACTGTGGCAAAGCAGGTTACCATAAGGTTGG,0.168,-0.101,-0.193,-0.432,0.102,1.22,-0.306,-1.03
GGAACGAGGGCAAAGTCGATAGCATCTGTCGACG,0.649,0.932,0.988,2.53,0.723,0.62,-0.445,1.19
GCAGACAAGTGAAACGCAGGTAACTCAGGGTGGC,-1,-0.267,-0.436,-0.633,0.115,0.682,-0.967,-0.593
CCGTCTGGGGCATAAGGTTACCATAAGCCAGCCC,1.92,1.86,1.18,-0.715,1.23,2.17,1.31,0.173
CTACCAAGGTGAACAAGGTCGTGGATTACTATTC,2.22,2.24,1.63,0.592,2.7,3.64,2.18,1.27
CCAGAGAGGTGAGAAGGTAACTCAGCCTCGATTA,1.31,1.52,1.22,0.0821,1.05,1.19,0.396,0.477
CCAGACAGGTGAGAAGGTATCTCAGCCTCGATTA,-0.0686,0.015,0.26,0.0467,0.0793,-0.219,-0.183,-0.56
ACTATTAGTTGAGACGAGGGCAACCGATAGGTTG,1.2,0.833,0.861,0.5,0.75,2.7,0.226,0.728
AATACCGGGTCATCGTAGGCCAGAGTACGCACAG,3.19,4.84,4.28,2.45,5.06,4.59,1.69,3.06
CCTAGCAGGCCAGGGTAACTCAAGCATTTCGCTT,-0.537,-0.456,-0.357,-0.541,-0.455,-0.054,-0.445,-0.329

Sequence,PBM binding z-score [1],PBM binding z-score [2],PBM binding z-score [3],PBM binding z-score [4],PBM binding z-score [5],PBM binding z-score [6],PBM binding z-score [7],PBM binding z-score [8]
GCTCGGAGGGCAAGGTCAGAGCTTTGTCCGTAGA,3.27,3.7,3.86,0.857,2.93,2.76,0.825,0.967
TCTTGTCGATCAACAGGAGGTTAAGAAAGATCGA,0.439,0.322,0.198,0.168,0.805,0.59,-0.736,-0.499
CCTACTAGGCCAAAGGTCATTGATTCCAATGCTC,4.84,6.22,5.49,2.06,6.88,3.67,1.45,2.65
TCTGCTAGGTCAACGATGCTCAGCTAATCTGCTA,2.66,3.76,4.76,0.989,2.18,2.47,0.23,-0.64
CCGACTGGGGCAGAAAGGGTACCATACCATCCGG,0.624,0.0836,0.273,-1.36,0.143,-0.36,-0.53,-0.349
AGAATGAGGTTACCAAAGATCAGGGAGACGCTTG,0.689,2.21,1.8,1.28,2.77,2.86,0.711,0.443
CGATCTAGGTCAAGGACAGTGAATCTCCGCACGC,2.75,3.6,4.45,1.55,2.2,3.07,2.46,0.43
CGAACTAGGTCATTGATAGGACAGTGAATAGTAA,2.83,4.58,4.22,2.29,2.34,2.61,0.97,1.35
AGAATGAGGTTATTAAGATCAGTGAATTGCGGTC,0.636,1.21,0.905,2.02,1.67,2.17,0.753,1.09
CAAACTAGGTCACGAAAGGTCCAAGTCGAATGAC,3.73,5.23,5.73,1.55,4.45,3.87,1.39,1.55
CCTACTGGGCCATTCAGTGGTCATTGATCATATG,0.199,0.241,0.159,-0.408,-0.279,-0.329,-0.878,-0.288
AGAATGACGTTACCAAAGATCAGGGAAACGCTTG,-0.559,0.085,0.256,-0.636,0.0989,-0.427,-0.611,0.0201
CAAACTAGGTCACGAAAGGACAAAGTCGAATGAC,4.13,5.37,6.43,1.59,4.1,4.56,1.59,1.06
TGTGCTAGGTCAACGATGGTCAGCTAATCTGCTA,3.4,3.88,5.19,0.342,2.45,3,0.529,-0.186
ACAGACCGGTGAGTGAAGGTAACTCAGCTGGACG,-0.506,-0.114,-0.11,-0.55,-0.109,0.21,-0.915,-0.72
GCTAGCAGGCCTTTTGGGTCACTCAATGACGGGC,1.39,0.621,0.516,-0.579,0.552,2.11,0.611,-0.536
TCTTGTAGATCAAAGGTTGAGAAAGCCGAAGCCT,0.0942,0.326,-0.192,0.518,1.08,0.142,-0.747,-0.223
TTTCCAAGGTGAAGGTCGTTGATCCCTCTGTAGA,2.06,1.51,1.29,0.389,1.95,2.94,1.8,1.37
CCTACTGGGCCAAGGTCATTGAACAGTCAAAGCA,3.4,3.82,3.72,0.677,3.68,3.5,2.14,2.77
